Measurements as given in PubChem BioAssay AID1159580 (chemical genetic matrix, 2015).
About 2,000 (36%) of roughly 5,500 compounds were called active. Roughly 18% stayed inconclusive and do not appear here. Rule as the data show it: active = normalized growth mostly below about 0.91 (no sharp cut-off); inconclusive = no clear call, values can overlap the other calls; inactive = mostly above about 0.92. This is one part of the list.

Experiment: chemical genetic growth profiling, strain panel (AID 1159580);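 also: tested at 20 µM; growth read once vehicle control cultures reached saturation at 30 °C; 1 = growth at the plate median or of vehicle wells; lower values mean less growth of the strain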
Settings: S. cerevisiae deletion strains, growth OD

Measured: normalized growth

Cn1cc(C2=C(c3ccc(Cl)cc3Cl)C(=O)NC2=O)c2ccccc21
inactive: locus YAL040C, strain CLN3, hits give low values 1.02 | locus YCL061C, strain MRC1 (second series), hits give low values 1.01 | locus YDR363W, strain ESC2, hits give low values 1.01 | locus YER002W, strain NOP16, hits give low values 0.994 | locus YMR263W, strain SAP30, hits give low values 1.01 | locus YNL175C, strain NOP13, hits give low values 1 | locus YNL197C, strain WHI3, hits give low values 1 | locus YNL224C, strain SQS1, hits give low values 1.02 | locus YNL322C, strain KRE1, hits give low values 1 | locus YOR083W, strain WHI5 (second series), hits give low values 1.01 | locus YPL241C, strain CIN2, hits give low values 1.01
